Source: ChEMBL document CHEMBL1201862, “PubChem BioAssay data set” (2004)
The whole screen tested about 57,000 sequences, of which about 3,700 (6.5%) were called active. Cut-off read from the data, not from the text of the source: active = GI50 up to about 1.1 µM and inactive = higher. The list is a sample of the results. Results with a measured potency or affinity are listed apart.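 Cultured in 96-well plates, cells were exposed to test compound for 48 hours across five concentrations. Here, GI50 denotes the concentration required for 50% inhibition of growth.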

These substances were tested on IGROV-1 (assay: NCI tumour cell line growth inhibition, 48 h).

Row | Substance | GI50 [µM]
1 | [Bis(aminomethyl)pentamethylenesilane]dichloropaltinum(II), CHEMBL2146202 | 41.9
2 | [Bis(aminomethyl)pentamethylenesilane]tetrachloropaltinum(IV), CHEMBL2146204 | 10.5
3 | CISPLATIN, CHEMBL11359 | 2.02
4 | mu-(1,7-nanodiamine-N,N')bis-(cis-aminedichloroplatimum (II)), CHEMBL2146215 | 29
5 | [Bis(aminomethyl)tetramethylenesilane]dichloropaltinum(II), CHEMBL2146205 | 36.8
6 | [Bis(aminomethyl)dimethylsilane]dichloroplatinum (II), CHEMBL2146201 | > 100
7 | [Bis(aminomethyl)diethylsilane]tetrachloroplatinum(IV), CHEMBL2146203 | 15.5
8 | [Bis(aminomethyl)ethylmethylsilane]tetrachloroplatinum(IV), CHEMBL2146192 | 16
9 | cis-Bis[[(trimethylsilyl)methyl]amino]tetrachloroplatinum(IV), CHEMBL2146191 | 15.4
10 | [Bis(aminomethyl)dimethylsilane]tetrachloroplatinum(IV), CHEMBL2146190 | 15.4
11 | [Bis(aminomethyl)tetramethylenesilane]tetrachloropaltinum(IV), CHEMBL2146189 | 6.1
